Results as given in PubChem BioAssay (NCATS).
A number with no mark means an inactive call. Calls follow the shape of the dose curve; as a rule, active = well fitted inhibition curve with a large enough effect; inconclusive = small, poorly fitted or top-dose-only effect; inactive = no such curve, though single readings can be large or run the other way.

Experiment: qHTS assay for measurement of the activity of small molecule inhibitors on Zika virus induced Caspase-3 activity in human astrocytoma cells (AID 1224859);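 also: plate controls were ZIKV-infected untreated cells for no effect and uninfected cells for full effect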
Details: SNB-19 ZIKV-induced caspase-3/7, luminescence, 6 h; series mostly up to 45.7 µM; activity change, negative = inhibition: at the top concentration
Excerpt: National Center for Advancing Translational Sciences [NCATS]
Johns Hopkins University School of Medicine
Increase in the Caspase-3 activity indicates an activation of apoptosis cell death pathway caused by Zika virus infection in certain types of neuronal cells including human neural progenitor cells (hNPCs), astrocytes, and astrocytoma cell line (SNB-19). This cell-based caspase-3 activity assay measures the increased caspase-3 activity in the astrocytoma cell line (SNB-19) after a 6-hour Zika virus infection with a luminescence readout. A decrease in the luminescence signal in this assay by small molecule treatment indicates an inhibitory effect of that small molecule on the Zika virus induced caspase-3 activity that may correlate with its effect on reduction of Zika virus caused cell death.
The medium for SNB-19 cells is composed of RPMI 1640 (ATCC, Cat.# 30-2001), 10% fetal bovine serum (FBS) (GE healthcare Life Sciences, Cat.# SH30071.03), and 1% Pen/Strep (Gibco, Cat.# 15140-122). A Caspase-Glo 3/7 assay kit (catalog number G8092; Promega, Madison, WI) was used to detect caspase-3 activity induced by Zika virus infection in human cells. The reagent mixture was reconstituted as described in the protocol from the manufacturer. Polystyrene tissue culture treated and PDL coated white plates were obtained from Greiner Bio-One (Monroe, NC). Cells were seeded in 384- or 1536-well assay plates and cultured at 37 C with 5% CO2 for 16 to 20 hours. The typical cell seeding density in the 1536-well plate assay is 250 cells/well in 3ul medium for SNB-19 cells in tissue culture treated plates. Compounds were added to cells and incubated for one hour before addition of ZIKV solution to cells (2 FFU/cell). After incubation at 37 C with 5% CO2 for 6 hours, the reagent mixture of Caspase-Glo 3/7 assay kit was added to each well, followed by incubation at room temperature for 30 minutes. The luminescence intensity of the assay plates was measured using a ViewLux plate reader (PerkinElmer). Data were normalized by using the cell-containing wells without ZIKV as a negative control (0% induction of caspase 3/7 activity) and wells containing ZIKV infected cells (Caspase-3 activity induced) as a positive control (100% induction of caspase 3 activity). The percentage inhibitions of the increased Caspase-3 activity by small molecule inhibitors were then calculated.

SMILES	activity change, negative = inhibition
Cc1ccc(S(=O)(=O)NC(=O)NC2CCCCCCC2)cc1	10.7%
Cc1ccc2c(c1)c1c3n2CCNC3CCC1 (stereo not given)	0.0553%
NS(=O)(=O)c1ccc(NC(=O)CCC(=O)O)cc1	0.966%
Cc1cccc(C)c1NC(=O)CC12CCCN1CCC2	5.45%
NS(=O)(=O)c1cc2c(cc1C(F)(F)F)NCNS2(=O)=O	-4.45%
CCCCCCCCCCCCCCCCCCO	33.5%
NS(=O)(=O)c1cc(C2(O)NC(=O)c3ccccc32)ccc1Cl (stereo not given)	20.9%
CCN(CC)C(=O)c1cccc(C)c1	-4.55%
COC(=O)c1ccc(O)cc1	4.27%
CN1C[C@@H]2C[C@H]1CN2c1cc2c(cc1F)c(=O)c(C(=O)O)cn2C1CC1	0.0828% [at 20.5 µM]
O=C(O)c1ccccc1OP(=O)(O)O	-1.09%
C[n+]1ccccc1/C=N/O	6.12%
c1ccc2[nH]ccc2c1	13.8%
CCOc1ccc(C(=O)OCCN(CC)CC)cc1	-5.65%
NCC1CCC(C(=O)Oc2ccc(CCC(=O)O)cc2)CC1 (stereo not given)	-1.32%
CC[N+](C)(CC)CCOC(=O)C1c2ccccc2Oc2ccccc21	-16.3%
CN1CC(=O)NC1=N	-4.71%
C[C@@H](N)C(=O)O	-9.89%
O=C(Cn1ccnc1[N+](=O)[O-])NCCO	16.8%
CC(C)(C)C(=O)OCOC(=O)[C@@H]1N2C(=O)[C@@H](NC(=O)[C@H](N)c3ccccc3)[C@H]2SC1(C)C	-12%

SMILES	activity change, negative = inhibition
CNc1c2c(nn1C)CCCC2	-1.82%
CN/C(=C\[N+](=O)[O-])NCCSCc1csc(CN(C)C)n1	-2.81%
CC(C(=O)O)c1ccc2c(c1)Cc1cccnc1O2 (stereo not given)	-0.0528%
CCCCC1(COC(=O)CCC(=O)O)C(=O)N(c2ccccc2)N(c2ccccc2)C1=O	-11.6%
COc1ccc(Cc2cnc(N)nc2N)cc1OC	-0.366%
O=C(O)Cc1cn(-c2ccccc2)nc1-c1ccc(Cl)cc1	2.21%
O=C(NCCCN1CCOCC1)c1ccc(Cl)cc1	9.17%
O=C(Cn1ccnc1[N+](=O)[O-])NCc1ccccc1	-2.37%
CCCCCCCCCCOc1cc2c(=O)c(C(=O)OCC)c[nH]c2cc1OCC	-3.7% [at 4.53 µM]
CC1(c2ccccc2)OC(C(=O)O)=CC1=O (stereo not given)	15.3%
NC(=O)N[C@@H](CCC(=O)O)C(=O)O	-0.445%
O=C(O)c1cc(=O)c2ccccc2o1	-0.728%
CCOC(=O)[C@H](CCc1ccccc1)N[C@@H](C)C(=O)N1Cc2cc(OC)c(OC)cc2C[C@H]1C(=O)O	-5.99%
CCOC(N)=O	25.9%
CCOC(=O)c1cccnc1	6.39%
OC(CCN1CCCC1)(c1ccccc1)C1CCCCC1 (stereo not given)	11.1%
CCCCCC(N)=O	9.97%
O=c1[nH]c(=O)n([C@H]2C[C@H](O)[C@@H](CO)O2)cc1I	3.87%
COc1ccc(O)cc1	5.45%
CC(=O)N[C@H]1[C@H]([C@H](O)[C@H](O)CO)OC(C(=O)O)=C[C@@H]1N=C(N)N	-21.4%
